Consider 17 molecules from PubChem BioAssay (NCATS).

Each structure is given as a SMILES string. Inconclusive results are not listed. Values without a mark were called inactive. The call rests on the fitted dose curve; in most records, active means well fitted activation curve with a large enough effect; inconclusive means small, poorly fitted or top-dose-only effect; inactive means flat fitted curve, though single readings scatter.

A short description of the assay: Primary redox qHTS assay for identification of artifact compounds. (AID 1845223).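 Further: 0% = DMSO and 100% = reference compound.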 The note with it: Amplex Red/HRP redox cycling with DTT, fluorescence; series mostly up to 53.8 µM; redox activity (% of DA3003): at the top concentration. The method, boiled down: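 Redox-cycling detection via DTT (250 uM final) oxidation coupled to Amplex Red (25 uM)/HRP (250 mU/mL) in HBSS. 15 min preincubation plus 30 min after DTT, room temperature. Ex/Em 525/598 nm; 4-parameter Hill fit against DMSO and 10 uM DA3003.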
Background: qHTS replaces the single test concentration by a dilution series.
Regarding `CCc1cc(S(=O)(=O)O)c2cc(C(C)C)cccc1-2`, the “redox activity (% of DA3003)” value is 1.69%.

For `COc1cc(NS(=O)(=O)c2ccc(N)cc2)nc(C)n1`, the “redox activity (% of DA3003)” value is -2.65%.

As for `O=C(O)CNC(=O)CNC(=O)CNC(=O)CSC(=O)c1ccccc1`, the “redox activity (% of DA3003)” value was -4.34%.

Regarding `CC(=O)Oc1ccc(C2(c3ccc(OC(C)=O)cc3)Oc3ccccc3NC2=O)cc1`, the “redox activity (% of DA3003)” value was 6.44%.

`CCOC(=O)c1ccc(OCCN2C[C@H](O)[C@@H](O)[C@H](O)[C@H]2CO)cc1`: the “redox activity (% of DA3003)” value is -0.661%.

Turning to `CCCN(CCC)C(=O)C(CCC(=O)OCCCN1CCN(CCOC(=O)Cc2c(C)n(C(=O)c3ccc(Cl)cc3)c3ccc(OC)cc23)CC1)NC(=O)c1ccccc1` (configuration not stated), the “redox activity (% of DA3003)” value is 16.6%.

`C[N+]1(CC2COC(c3ccccc3)(c3ccccc3)O2)CCCCC1` (configuration not stated): the “redox activity (% of DA3003)” value is 16.8% [at 25.6 µM].

On to `CN(CC1(C)CCCO1)S(=O)(=O)c1ccc(Cl)c(S(N)(=O)=O)c1` (configuration not stated), for which the “redox activity (% of DA3003)” value was -1.66%.

For `CC(=O)[C@H]1CC[C@H]2[C@@H]3C=CC4=CC(=O)CC[C@@]4(C)[C@@H]3CC[C@]12C`, the “redox activity (% of DA3003)” value was -4.81%.

As for `OC1(c2ccc(Cl)c(C(F)(F)F)c2)CCN(CCCC(c2ccc(F)cc2)c2ccc(F)cc2)CC1`, the “redox activity (% of DA3003)” value was -6.19%.

As to `O=[N+]([O-])c1nccn1CO[C@@H](CO)[C@H](O)CO`, the “redox activity (% of DA3003)” value is -0.584%.

In the case of `Brc1ccc([C@H]2CN3CCSC3=N2)cc1`, the “redox activity (% of DA3003)” value was -4.29%.

As to `Cc1ccccc1C(=O)N1CC/C(=N\OS(=O)(=O)O)c2ccc(Cl)cc21`, the “redox activity (% of DA3003)” value was 8.02%.

With `O=C1[C@@H]2[C@H]3CC[C@H](C3)[C@@H]2C(=O)N1CCCCN1CCN(c2ncccn2)CC1`, the “redox activity (% of DA3003)” value was 3.15%.

For `CCN1C(=O)c2ccccc2C1Nc1ccc(OCCN2CCCCC2)cc1` (configuration not stated), the “redox activity (% of DA3003)” value is 13.9%.

Turning to `CCN1CCN(c2cc(-c3ccc(F)cc3)c3c(n2)CCCCCC3)CC1`, the “redox activity (% of DA3003)” value was -3.96%.

With `CCOC(=O)c1ccc(NC(=O)CN2CCCCC2)cc1`, the “redox activity (% of DA3003)” value is 1.24%.
